Here are results for nine molecules from PubChem BioAssay.

Assay [1] is described as follows: resazurin metabolic signal in HepG2 cells – cell-based, resazurin fluorescence, 24 h, PK04 Diversity Set, profiling panel (AID 1172). To be noted: HepG2 viability, higher = more signal. On the technique in general: The colour change of resazurin is a common sign of viable cells or microbes.
Assay [2] in a line: budding yeast growth changes without added modifier – OD600, strain BY4716, 24 h, basal condition, primary screen (AID 1173). To be noted: S. cerevisiae BY4716 growth, OD600, 24 h; higher = more signal, called active from +8 up or from −8 down.
A short description of assay [3]: viability profiling in MM1S myeloma cells – cell-based, resazurin fluorescence, basal, 24 h, PK04 Diversity Set, profiling panel (AID 1174).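 Note: MM1S multiple myeloma cell line.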 To be noted: higher = more signal, called active from +8 up or from −8 down.
In assay [4] the target is Dihydroorotate dehydrogenase (quinone), mitochondrial (Plasmodium falciparum (isolate 3D7)) (UniProt Q08210). Description: inhibition of P. falciparum DHODH – biochemical, C-terminal His tag, absorbance 600 nm, primary screen (AID 1175).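 Note: recombinant parasite enzyme with a five histidine tag at its C terminus.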 To be noted: PfDHODH enzyme, DCIP absorbance 600 nm; higher = more signal, called active from +8 up or from −8 down.
Dihydroorotate dehydrogenase (quinone), mitochondrial (Plasmodium falciparum (isolate 3D7)), sequence (Q08210 whole entry, looked up): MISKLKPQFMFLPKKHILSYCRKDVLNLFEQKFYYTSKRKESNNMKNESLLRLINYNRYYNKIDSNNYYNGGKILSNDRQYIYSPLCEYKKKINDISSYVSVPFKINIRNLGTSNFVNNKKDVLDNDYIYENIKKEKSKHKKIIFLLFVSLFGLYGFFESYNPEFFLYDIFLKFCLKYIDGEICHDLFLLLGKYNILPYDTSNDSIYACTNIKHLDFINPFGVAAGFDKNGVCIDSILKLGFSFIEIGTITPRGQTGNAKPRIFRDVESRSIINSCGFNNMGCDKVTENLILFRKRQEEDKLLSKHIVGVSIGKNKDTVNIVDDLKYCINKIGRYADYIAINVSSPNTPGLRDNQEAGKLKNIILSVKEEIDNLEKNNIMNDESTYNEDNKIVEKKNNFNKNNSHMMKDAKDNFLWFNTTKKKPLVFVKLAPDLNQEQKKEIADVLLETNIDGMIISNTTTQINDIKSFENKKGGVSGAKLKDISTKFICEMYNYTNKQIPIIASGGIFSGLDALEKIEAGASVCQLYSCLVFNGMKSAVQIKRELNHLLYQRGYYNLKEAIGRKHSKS
Assay [5] can be described thus: inhibition of PAO1 biofilm formation – strain PAO1, LB-PBS medium, absorbance 600 nm, primary screen (AID 1176). To be noted: P. aeruginosa PAO1 growth/biofilm, A600, 12 h; higher = more signal.
Assay [6] in a line: growth modulation of vineyard yeast isolate – strain RM11-1a, OD600, basal, 24 h, primary screen (AID 1177).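 Note: cultures grown under basal conditions with no added stressor.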 To be noted: S. cerevisiae RM11-1a growth, OD600, 24 h; higher = more signal, called active from +8 up or from −8 down.
The nature of assay [7]: growth of efflux-deficient E. coli DRC39 – strain DRC39, OD650, 24 h, E. coli filamentation inducers, primary screen (AID 1178).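 Note: growth measured as culture turbidity by optical density at 650 nm.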 To be noted: E. coli DRC39 acrAB, higher = more signal, called active from +8 up or from −8 down.
Assay [8] is described as follows: growth of efflux-deficient E. coli DRC39 – strain DRC39, OD650, 48 h, E. coli filamentation inducers, primary screen (AID 1179).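 Note: screen aims at cell division blockers that make cells filament.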 To be noted: E. coli DRC39 delta-acrAB growth, higher = more signal, called active from +8 up or from −8 down.
Assay [9] in a line: viability profiling in RPMI8226 myeloma cells – cell-based, resazurin fluorescence, basal, 24 h, PK04 Diversity Set, profiling panel (AID 1180).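 Note: RPMI8826 multiple myeloma cell line at 5000 cells per well.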 To be noted: higher = more signal.
Assay [10] concerns the target E3 ubiquitin-protein ligase XIAP (Homo sapiens) (UniProt P98170). Description: small molecules binding XIAP protein – biophysical, small-molecule microarray, fluorescence 635 nm, primary screen (AID 1181).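 Note: score merges 667 nm emission and signal to noise over triplicate slides.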 To be noted: higher = more signal.
Assay [11] concerns XIP peptide (Xip251-270) binding. Description: XIP fragment 251-270 binding compounds – biochemical, small-molecule microarray, fluorescence 635/667 nm, 0.1 µg/mL protein, primary screen (AID 1182). To be noted: fluorescent protein binding, 635 nm, higher = more signal, called active from +8 up or from −8 down.
The subject of another assay is XIP peptide (Xip251-270). Description: compounds binding XIP fragment 251-270 – biochemical, small-molecule microarray, fluorescence 635/667 nm, 0.5 µg/mL protein, primary screen (AID 1183). To be noted: fluorescence 635 nm, higher = more signal.
Assay [12] in a line: blood-stage malaria parasite viability loss – strain 3D7, DAPI fluorescence, 100 nL, primary screen (AID 1184).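 Note: parasites grown inside human red blood cells in medium with human serum.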 To be noted: P. falciparum 3D7 growth, 3 d, higher = more signal.
For assay [13], the target named is Homeobox protein Hox-A13 (Mus musculus) (UniProt Q62424). Description: disruptors of Hoxa13 oligonucleotide interaction – biochemical, fluorescence polarization, labeled oligonucleotide, primary screen (AID 1185). To be noted: Hoxa13:DNA binding, 15 min, higher = more signal, called active from +8 up or from −8 down. For orientation: Polarisation of emitted light reports the rotation of a fluorescent probe.
Homeobox protein Hox-A13 (Mus musculus), sequence (Q62424 whole entry, looked up): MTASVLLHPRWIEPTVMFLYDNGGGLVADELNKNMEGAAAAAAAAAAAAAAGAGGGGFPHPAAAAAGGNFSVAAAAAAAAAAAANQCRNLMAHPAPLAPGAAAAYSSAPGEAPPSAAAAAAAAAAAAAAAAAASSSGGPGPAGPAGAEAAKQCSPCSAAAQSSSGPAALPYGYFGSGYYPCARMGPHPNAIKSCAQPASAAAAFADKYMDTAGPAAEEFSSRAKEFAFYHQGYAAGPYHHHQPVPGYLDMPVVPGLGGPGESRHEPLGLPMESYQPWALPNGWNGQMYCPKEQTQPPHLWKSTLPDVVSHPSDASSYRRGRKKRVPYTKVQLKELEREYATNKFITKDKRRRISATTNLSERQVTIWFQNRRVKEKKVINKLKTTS

A short description of assay [14]: blockers of DNA damage checkpoint Chk1 activation – imaging, HeLa, hydroxyurea, phospho-Chk1 antibody, percent positive cells, primary screen (AID 1186). To be noted: hydroxyurea-induced phospho-Chk1 immunofluorescence imaging, higher = more signal.
A short description of assay [15]: blockers of DNA damage checkpoint Chk1 activation – imaging, HeLa, hydroxyurea, phospho-Chk1 nuclear intensity, primary screen (AID 1187). To be noted: hydroxyurea-induced phospho-Chk1 immunofluorescence imaging, higher = more signal.

Structures are written as SMILES. Calls of active or inactive are those of the source. Unless noted, the rule behind the calls is not given here.

E3 ubiquitin-protein ligase XIAP (Homo sapiens), sequence (P98170 whole entry, looked up, the tested form may be a part): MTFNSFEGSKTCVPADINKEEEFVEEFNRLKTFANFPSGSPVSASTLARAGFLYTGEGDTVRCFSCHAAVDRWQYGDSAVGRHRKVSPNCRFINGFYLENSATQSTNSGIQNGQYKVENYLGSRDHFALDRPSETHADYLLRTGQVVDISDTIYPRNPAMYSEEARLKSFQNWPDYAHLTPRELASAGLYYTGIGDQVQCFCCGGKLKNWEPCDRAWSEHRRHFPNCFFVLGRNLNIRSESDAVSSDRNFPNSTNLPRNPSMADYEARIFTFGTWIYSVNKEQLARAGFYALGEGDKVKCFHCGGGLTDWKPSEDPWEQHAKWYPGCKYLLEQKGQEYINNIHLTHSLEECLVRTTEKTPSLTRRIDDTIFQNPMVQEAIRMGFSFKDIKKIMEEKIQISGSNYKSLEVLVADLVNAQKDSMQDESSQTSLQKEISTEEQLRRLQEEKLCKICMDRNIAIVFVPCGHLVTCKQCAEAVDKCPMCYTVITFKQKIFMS

With `CN(C)CCCCCCNC(=O)[C@@H]1C[C@@H]2C(=O)N3CCC[C@H]3C(=O)N2[C@@H]1c1ccc(O)cc1`, the z-score in assay [1] was -0.627; in assay [2], -0.732 (inactive); in assay [3], -0.235 (inactive); in assay [5] it was 1.82 (inactive); in assay [6], -2.55 (inactive); in [7] it was 0.966 (inactive). For the same molecule, the z-score is 1.64 (inactive) in [8]; -0.198 in [9]; 0.199 in assay [12]; 0.647 (inactive) in assay [13]; -0.849 (inactive) in assay [14]; -0.147 (inactive) in assay [15]. Also, the composite z-score is -1.7 (inactive) in assay [4], 0.117 in assay [10], 2.98 (inactive) in assay [11] and 0.929 with XIP peptide (Xip251-270).

In the case of `C#CCOc1ccc(C[C@@H](C(=O)OC)N(CC#C)[C@@H](/C=C/C2CC2)[C@H](O)Cc2ccccc2)cc1`, the z-score is 0.288 in [1]; 1.03 (inactive) in assay [2]; 0.232 (inactive) in assay [3]; -0.271 (inactive) in [5]; 1.45 (inactive) in assay [6]; -0.741 (inactive) in assay [7]. Also, the z-score in assay [8] is -0.528 (inactive); in assay [9] it was 0.318; in [12], -1.21; in [13] it was -3.88 (inactive); in [14], -0.146 (inactive); in assay [15] it was -0.432 (inactive). Besides, the composite z-score in assay [4] was 0.567 (inactive); in assay [10] it was 0.157; in assay [11], -0.365 (inactive); in the assay on XIP peptide (Xip251-270) it was -0.119.

On to `CCCC=C(CCC)[C@@H](NC(=O)OCC(C)C)c1ccccc1`, for which the z-score in assay [1] was -0.624; in assay [2], 1.08 (inactive); in assay [3], -0.863 (inactive); in [5], 2.77 (inactive); in assay [6], 0.396 (inactive); in assay [7], -0.526 (inactive). Besides, the z-score in assay [8] was -1.64 (inactive); in assay [9] it was 0.0342; in assay [12] it was -1.02; in [13], 2.97 (inactive); in assay [14], 0.714 (inactive); in assay [15], 0.115 (inactive). In addition, the composite z-score in [4] was -4.03 (inactive); in assay [10] it was -0.0852; in assay [11] it was -0.0053 (inactive); in the assay with XIP peptide (Xip251-270) it was 0.45.

On to `CC(=O)NCCCC[C@@H]1NC(=O)[C@H]2C[C@@H](C(=O)O)[C@@H](c3ccc(O)cc3)N2C1=O`, for which the z-score in assay [1] is 0.273; in assay [2], -1.35 (inactive); in [3] it was -0.481 (inactive); in assay [5], 0.711 (inactive); in assay [6], 3.29 (inactive); in assay [7], -1.91 (inactive). For the same molecule, the z-score in [8] was -0.879 (inactive); in assay [9] it was 0.002; in assay [12], -1.71; in [13], 4.77 (inactive); in [14], 0.402 (inactive); in assay [15], 0.207 (inactive). For the same molecule, the composite z-score in assay [4] was -0.24 (inactive); in assay [10], 0.5; in [11] it was 1.01 (inactive); in the assay with XIP peptide (Xip251-270) it was 0.764.

For the molecule `CC(C)NC(=O)[C@@]1(Cc2ccccc2I)c2ccccc2C(=O)N(Cc2ccccc2Cl)[C@H]1c1ccc(CO)cc1`, the z-score in [1] is -0.344; in assay [2] it was -0.673 (inactive); in [3], 0.179 (inactive); in assay [5], -0.103 (inactive); in assay [6], 0.818 (inactive); in [7], 0.107 (inactive). The z-score was -0.706 (inactive) in [8]; -0.0558 in [9]; 0.0173 in assay [12]; -3.93 (inactive) in assay [13]; -0.0537 (inactive) in assay [14]; 0.1 (inactive) in [15]. The composite z-score in assay [4] was 0.0754 (inactive); in [10] it was 0.0049; in assay [11] it was 0.705 (inactive); in the assay with XIP peptide (Xip251-270), 0.615.

Regarding `CCOC(=O)C[C@H]1[C@H](OC(=O)c2ccc(C(=O)c3ccccc3)cc2)[C@@H](NC(=O)c2ccccc2)c2cc(OCCCO)ccc2N1C(=O)c1ccccc1`, the z-score is -0.529 in [1]; 0.783 (inactive) in assay [2]; -0.224 (inactive) in assay [3]; 0.137 (inactive) in assay [5]; 0.144 (inactive) in assay [6]; 0.158 (inactive) in [7]. Moreover, the z-score in assay [8] is 0.293 (inactive); in assay [9], 0.247; in assay [12], -0.263; in assay [13], -1.19 (inactive); in [14], 0.743 (inactive); in [15] it was 0.943 (inactive). Also, the composite z-score in [4] was -0.206 (inactive); in assay [10], -0.0152; in [11] it was -0.492 (inactive); with XIP peptide (Xip251-270), 0.59.

On to `COC(=O)[C@@]1(Cc2ccccc2)[C@H]2c3cc(C(=O)N(C)C)n(CCc4c[nH]c5ccc(O)cc45)c3C[C@H]2CN1C(=O)c1ccccc1`, for which the z-score in assay [1] was 0.236; in [2] it was 0.412 (inactive); in assay [3] it was -1.18 (inactive); in assay [5] it was 1.07 (inactive); in assay [6], -0.438 (inactive); in [7] it was 0.117 (inactive). Moreover, the z-score was 0.29 (inactive) in assay [8]; -1.27 in [9]; -1.59 in [12]; -5.16 (inactive) in assay [13]; -0.996 (inactive) in [14]; -0.844 (inactive) in assay [15]. Further, the composite z-score was -0.568 (inactive) in assay [4], -0.0261 in assay [10], 1.44 (inactive) in [11] and 0.818 with XIP peptide (Xip251-270).

Turning to `[N-]=[N+]=NCc1ccccc1[C@@H]1OC(c2ccc(OCCCO)cc2)=N[C@]1(CCS(=O)(=O)c1ccccc1)C(N)=O`, the z-score is -0.493 in assay [1]; -0.583 (inactive) in [2]; -0.163 (inactive) in assay [3]; -0.651 (inactive) in [5]; 0.573 (inactive) in assay [6]; 0.0745 (inactive) in assay [7]. Further, the z-score was 0.859 (inactive) in assay [8]; 0.0529 in assay [9]; -0.397 in [12]; -3.55 (inactive) in assay [13]; -0.0248 (inactive) in [14]; 0.227 (inactive) in assay [15]. The composite z-score was -0.449 (inactive) in assay [4], 0.243 in assay [10], 0.57 (inactive) in [11] and 0.869 with XIP peptide (Xip251-270).

For the molecule `CC(C)[Si](C#C[Si](C(C)C)(C(C)C)C(C)C)(O[C@H](C)c1cn(Cc2ccccc2)nn1)C(C)C`, the z-score in [1] was 0.0403; in assay [2] it was 0.745 (inactive); in assay [3] it was 1.74 (inactive); in [5], 0.419 (inactive); in assay [6], -0.0006 (inactive); in assay [7] it was -0.118 (inactive). Moreover, the z-score in assay [8] is 0.164 (inactive); in [9], 0.776; in [12] it was 1.59; in [13], -0.236 (inactive); in assay [14] it was -0.175 (inactive); in assay [15], -0.288 (inactive). Besides, the composite z-score in [4] was -0.348 (inactive); in assay [10], 0.013; in assay [11] it was -0.0845 (inactive); in the assay with XIP peptide (Xip251-270) it was 0.0972.
